Potency and outcome data for nine molecules are collected here from PubChem BioAssay (Tox21).

Assay [1] in a line: A CellTox Green Cytotoxicity Assay to monitor cytotoxicity in HEK293 cells - 32 hour (AID 1224881). Further: nearly all actives have a fitted effect of over 40% in size. Further: potency means the concentration at half of the fitted maximal effect. The method in brief: (§1)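 Nonlytic real-time cytotoxicity: HEK293 + CellTox Green reagent plated, 5 h preincubation, pintool compound addition (23 nL in DMSO), 37 C for 40 h, fluorescence measured at successive time points.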
The nature of assay [2]: A CellTox Green Cytotoxicity Assay to monitor cytotoxicity in HepG2 cells - 0 hour (AID 1224882). Further: nearly all actives have a fitted effect of over 35% in size. The method in brief: (§2)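 Read-out is fluorescence of a cyanine dye excluded from live cells that stains DNA of dead HepG2 cells, with signal proportional to cytotoxicity. Plates were read at 0, 8, 16, 24, 32 and 40 h after compound addition.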
Assay [3] is described as follows: qHTS RealTime-Glo MT Cell Viability Assay in HepG2 cells - 16 hour (AID 1224885). Further: nearly all actives have a fitted effect of over 50% in size. The essentials: (§3)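 Viability was tracked continuously by NanoLuc luminescence from prosubstrate reduced by living HepG2 cells, at successive time points over 40 h of compound exposure. Cells with reagent were preincubated 5 h at 37 °C before compound addition.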
(In qHTS, concentration-response curves come from the screen itself.)

The nature of assay [4]: qHTS RealTime-Glo MT Cell Viability Assay in HEK293 cells - 24 hour (AID 1224886). Further: nearly all actives have a fitted effect of over 50% in size. Further: potency means the concentration at half of the fitted maximal effect. The essentials: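 Viability tracked continuously by luminescence as live cells reduce a prosubstrate for NanoLuc; HEK293 cells preincubated 5 h, compound-treated at 37 C, and read at 0, 8, 16, 24, 32 and 40 h.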
Assay [5] in a line: qHTS RealTime-Glo MT Cell Viability Assay in HEK293 cells - 8 hour (AID 1224887). Further: top concentration of the series differs between compounds; nearly all actives have a fitted effect of over 50% in size. The essentials: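 Cells were seeded together with NanoLuc luciferase and a prosubstrate that viable cells reduce to a luciferase substrate. After a 5 h incubation at 37 C/5% CO2, compounds were added and luminescence was measured repeatedly during 40 h of treatment.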
Assay [6] in a line: A CellTox Green Cytotoxicity Assay to monitor cytotoxicity in HEK293 cells - 16 hour (AID 1224888). Further: nearly all actives have a fitted effect of over 35% in size. The essentials:
as §1

Assay [7] is described as follows: qHTS RealTime-Glo MT Cell Viability Assay in HepG2 cells - 0 hour (AID 1224889). Further: nearly all actives have a fitted effect of over 50% in size. The essentials: as §3
Assay [8] can be described thus: A CellTox Green Cytotoxicity Assay to monitor cytotoxicity in HepG2 cells - 8 hour (AID 1224890). Further: nearly all actives have a fitted effect of over 45% in size. The essentials: as §2
Assay [9] is described as follows: qHTS assay to identify small molecule antagonists of the estrogen receptor alpha (ER-alpha) signaling pathway using the BG1 cell line in the presence of 0.1 nM 17-beta-estradiol - cell viability counter screen (AID 1259241). Further: nearly all actives have a fitted effect of over 40% in size. The method in brief: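 Live-cell protease activity (CellTiter-Fluor fluorescence, 30 min) was read in the same wells after VM7Luc4E2 cells had been exposed to compounds with 0.1 nM 17beta-estradiol for 22 hr at 37C.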

Assay [10] is described as follows: qHTS assay to identify small molecule antagonists of the androgen receptor (AR) signaling pathway using the MDA cell line in the presence of 0.5 nM R1881 - cell viability counter screen (AID 1259242). Further: nearly all actives have a fitted effect of over 45% in size. The essentials:
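Counter screen for cytotoxicity run in the same wells as the AR antagonist reporter screen: MDA-kb2 cells were treated 16 hr with test compounds and 0.5 nM R1881, then live-cell protease activity was measured by fluorescence.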

Assay [11] has as its target Estrogen receptor (Homo sapiens) (UniProt P03372). As to the kind of experiment: qHTS assay to identify small molecule antagonists of the estrogen receptor alpha (ER-alpha) signaling pathway using the BG1 cell line in the presence of 0.1 nM 17-beta-estradiol (AID 1259244). Further: nearly all actives have a fitted effect of over 50% in size. The method in brief:
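Cells: VM7Luc4E2, endogenous ER-alpha, 4x ERE-luc stable. Pre-culture 5 d, phenol red-free, charcoal-stripped FBS. Plated 24 h, compound + E2 0.1 nM final, 22 h 37C/5% CO2. Readout ONE-Glo luminescence.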

Assay [12] in a line: qHTS assay to identify small molecule HDAC inhibitors (AID 1259364). Further: top concentration of the series differs between compounds; nearly all actives have a fitted effect of over 45% in size. The essentials:
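Luminescence from a cell-permeant luminogenic class I/II HDAC substrate reports endogenous deacetylase activity in intact HCT-116 cells treated with compounds for 2 h.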

A short description of assay [13]: qHTS assay to identify small molecule HDAC inhibitors - cell viability counter screen (AID 1259365). The method in brief:
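HCT-116 (wild type), 1,500 cells/well, overnight 37C/5% CO2; compound in DMSO 2hr; CellTiter-Glo 30min RT; luminescence read.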

The nature of assay [14]: qHTS assay to identify small molecule agonists of the sonic hedgehog signaling (Shh) pathway - cell viability counter screen (AID 1259366). Further: nearly all actives have a fitted effect of over 50% in size. The essentials:
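CellTiter-Fluor fluorescence read-out, 1 hr at 37C, added after 23hr compound exposure. Cells: 3T3 Gli1-Luc, an NIH/3T3 clone with stably integrated Gli1-Luc reporter, plated 4hr before compound.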

Assay [15] in a line: qHTS assay to identify small molecule antagonists of the sonic hedgehog signaling (Shh) pathway - cell viability counter screen (AID 1259367). Further: nearly all actives have a fitted effect of over 55% in size. The essentials:
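Using CellTiter-Fluor, viability of Gli1-Luc reporter 3T3 cells is read by fluorescence in the wells used for the Shh luciferase assay. Treatment lasts 23 hr with conditioned medium, then reagent 1 hr at 37C.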

Assay [16] can be described thus: qHTS assay to identify small molecule agonists of the sonic hedgehog signaling (Shh) pathway (AID 1259368; calls by dose curve;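 further: NIH/3T3-derived 3T3Gli1-Luc cells carrying a stable Gli1-driven firefly luciferase reporter; series mostly up to about 92 µM; nearly all actives have a fitted effect of over 15% in size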). The method in brief:
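3T3Gli1-Luc (NIH/3T3 clone, stable Gli1-Luc); 4 hr pre-incubation, then cpd in DMSO 24 hr, 37 C/5% CO2; luciferase reagent 30 min RT; luminescence.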

Assay [17] can be described thus: A CellTox Green Cytotoxicity Assay to monitor cytotoxicity in HepG2 cells - 32 hour (AID 1224883). Further: nearly all actives have a fitted effect of over 50% in size. The method in brief: as §2
Assay [18] addresses Androgen receptor (Homo sapiens) (UniProt P10275). In words: qHTS assay to identify small molecule antagonists of the androgen receptor (AR) signaling pathway using the MDA cell line in the presence of 0.5 nM R1881 (AID 1259243). Further: nearly all actives have a fitted effect of over 50% in size. The method in brief: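 Luciferase luminescence is the read-out: compounds are tested for suppressing 0.5 nM R1881-driven MMTV reporter activity in MDA-kb2 cells after 16 hr at 37C.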

A short description of assay [19]: A CellTox Green Cytotoxicity Assay to monitor cytotoxicity in HEK293 cells - 8 hour (AID 1224884). Further: nearly all actives have a fitted effect of over 35% in size. The method in brief:
as §1

Records with an inconclusive call do not appear. A structure can be active in one record and inactive in another. Active and inactive are the calls of the source. Unless noted, the call rests on the fitted dose curve; in most records, active means well fitted curve in the direction sought with a large enough effect in the repeat runs; inconclusive means weak or mixed curves; inactive means no such curve, though single readings can be large; an effect the other way counts as inactive or inconclusive.

Sequence of Estrogen receptor (Homo sapiens) (P03372 whole entry, looked up): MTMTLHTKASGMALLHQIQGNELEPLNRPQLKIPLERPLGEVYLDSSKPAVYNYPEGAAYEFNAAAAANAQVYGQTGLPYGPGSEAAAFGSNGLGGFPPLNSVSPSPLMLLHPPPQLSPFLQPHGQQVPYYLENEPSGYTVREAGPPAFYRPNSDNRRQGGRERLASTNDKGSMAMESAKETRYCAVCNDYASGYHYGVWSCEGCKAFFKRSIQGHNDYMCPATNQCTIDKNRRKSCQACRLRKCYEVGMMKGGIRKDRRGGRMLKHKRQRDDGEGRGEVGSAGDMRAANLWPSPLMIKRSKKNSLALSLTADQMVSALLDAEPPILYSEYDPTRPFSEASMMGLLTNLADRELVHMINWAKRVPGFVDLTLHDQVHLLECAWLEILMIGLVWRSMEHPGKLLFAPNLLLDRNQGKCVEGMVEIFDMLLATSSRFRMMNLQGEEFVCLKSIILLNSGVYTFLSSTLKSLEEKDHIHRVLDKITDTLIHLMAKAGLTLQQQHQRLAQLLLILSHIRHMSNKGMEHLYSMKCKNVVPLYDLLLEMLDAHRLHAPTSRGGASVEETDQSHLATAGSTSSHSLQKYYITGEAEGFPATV
Sequence of Androgen receptor (Homo sapiens) (P10275 whole entry, looked up): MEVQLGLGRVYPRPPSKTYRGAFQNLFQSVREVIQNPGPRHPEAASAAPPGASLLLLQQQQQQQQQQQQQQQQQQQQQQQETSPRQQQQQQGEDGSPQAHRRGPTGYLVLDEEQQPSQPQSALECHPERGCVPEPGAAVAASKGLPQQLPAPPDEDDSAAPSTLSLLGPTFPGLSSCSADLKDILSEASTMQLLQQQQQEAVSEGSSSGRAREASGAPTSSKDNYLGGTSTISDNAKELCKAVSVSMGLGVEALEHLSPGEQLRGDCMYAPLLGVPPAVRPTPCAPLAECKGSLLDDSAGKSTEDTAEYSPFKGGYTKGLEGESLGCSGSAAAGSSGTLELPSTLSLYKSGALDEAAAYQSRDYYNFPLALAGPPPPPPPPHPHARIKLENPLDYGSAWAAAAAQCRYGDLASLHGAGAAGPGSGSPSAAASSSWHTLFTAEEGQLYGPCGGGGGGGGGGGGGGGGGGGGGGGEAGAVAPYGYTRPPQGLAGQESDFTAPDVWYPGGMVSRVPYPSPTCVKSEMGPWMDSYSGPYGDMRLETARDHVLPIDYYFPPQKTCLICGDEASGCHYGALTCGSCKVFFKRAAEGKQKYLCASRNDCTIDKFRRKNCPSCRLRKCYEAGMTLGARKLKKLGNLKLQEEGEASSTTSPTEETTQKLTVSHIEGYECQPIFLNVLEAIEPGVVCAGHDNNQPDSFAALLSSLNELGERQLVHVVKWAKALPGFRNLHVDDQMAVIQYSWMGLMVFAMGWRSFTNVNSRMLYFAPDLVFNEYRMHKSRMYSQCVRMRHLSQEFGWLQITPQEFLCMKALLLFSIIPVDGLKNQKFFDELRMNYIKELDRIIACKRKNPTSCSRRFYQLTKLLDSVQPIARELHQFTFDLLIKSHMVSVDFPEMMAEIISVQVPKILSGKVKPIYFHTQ

Turning to `Cc1cccc2sc3nncn3c12`, the Potency entry in [1], in assay [3], in assay [4], in [5], in assay [6] and in assay [8] was “inactive” each time. In addition, the Potency entry in assay [10], in [11], in assay [12], in [14] and in assay [15] was “inactive” each time. Moreover, the molecule was called inactive in [2], in assay [7], in assay [9], in assay [13] and in [16].
For `CCN[C@@H](C)Cc1ccccc1`, the Potency result in assay [1], in assay [17], in assay [4], in assay [6], in [8] and in assay [10] was “inactive” each time. Also, the Potency entry in assay [18], in assay [11], in assay [12], in assay [14] and in assay [15] was “inactive” throughout. The result in assay [2], in [7], in assay [9], in assay [13] and in assay [16] was inactive.
For the molecule `O=C(O)c1c(Cl)ccc2cc(Cl)cnc12`, the Potency entry in assay [1], in assay [17], in [3], in [4], in [5] and in assay [8] was “inactive” each time. For the same molecule, the Potency entry in [10], in assay [11], in assay [12], in assay [14] and in assay [15] was “inactive” in each case. Further, the result in assay [2], in assay [7], in assay [9], in assay [13] and in assay [16] was inactive.
As for `CCOC(=O)CC(SP(=S)(OC)OC)C(=O)OCC` (stereo not drawn), the Potency result in [1], in assay [17], in assay [19], in [3], in assay [4] and in assay [5] was “inactive” throughout. Also, the Potency entry in assay [6], in [8], in assay [10], in [18], in assay [11] and in [12] was “inactive” each time. In addition, the Potency result in assay [14] and in [15] was “inactive” each time. For the same molecule, the molecule was classed as inactive in assay [7], in [9], in assay [13] and in assay [16].
With `CNC(=O)O/N=C(/CSC)C(C)(C)C`, the Potency result in [1], in assay [17], in assay [3], in assay [4], in [6] and in assay [8] was “inactive” each time. In addition, the Potency result in assay [10], in [18], in assay [11], in [12], in assay [14] and in assay [15] was “inactive” each time. Moreover, the molecule was called inactive in [2], in assay [7], in assay [9] and in [13].
Turning to `NNC(N)=O`, the Potency entry in assay [1], in [17], in [3], in assay [4], in assay [6] and in assay [8] was “inactive” in each case. Besides, the Potency entry in assay [10], in [11], in assay [14] and in assay [15] was “inactive” throughout. Also, the molecule was called inactive in assay [2], in [7], in assay [9], in assay [13] and in assay [16].
On to `ClC1=C(Cl)C2(Cl)C(CBr)CC1(Cl)C2(Cl)Cl` (stereo not drawn), for which the Potency in [1] was 54.9 µM (active) and inactive; in assay [4], 49 µM (active) and inactive. Besides, the outcome in assay [2], in assay [7], in assay [9], in [13] and in [16] was inactive. In addition, the Potency result in assay [17], in assay [3], in assay [8], in assay [10], in assay [11] and in assay [12] was “inactive” each time. Besides, the Potency entry in assay [14] and in assay [15] was “inactive” each time.
As for `CCOC(=O)Nc1cccc(OC(=O)Nc2ccccc2)c1`, the Potency result in assay [1], in assay [19], in assay [3], in [4], in [6] and in [8] was “inactive” throughout. For the same molecule, the Potency entry in assay [10], in [11], in assay [14] and in [15] was “inactive” throughout. Also, the molecule was classed as inactive in assay [2], in assay [7], in assay [9], in [13] and in assay [16].
With `CC(=O)CN(CC(C)=O)N=O`, the Potency result in [1], in assay [17], in [3], in [4], in [6] and in assay [8] was “inactive” throughout. The Potency entry in assay [10], in assay [11], in assay [12], in assay [14] and in assay [15] was “inactive” in each case. In addition, the result in assay [2], in assay [7], in assay [9], in assay [13] and in [16] was inactive.
